Data on 71 molecules can be found in ChEMBL document CHEMBL4513216, “Probing the Open Global Health Chemical Diversity Library for Multistage-Active Starting Points for Next-Generation Antimalarials” (ACS Infect Dis, 2020).

The structures appear in SMILES notation. Out of some 69,000 compounds screened, about 8,600 (12%) showed an effect of 50% or more. The full list was thinned out, with strong results kept by preference.

For this test, the system named is Plasmodium berghei. The experiment in a line: Screen against P. berghei liver stage (PbLuc), transformed with Luciferase, at 10uM. The class given is functional, HepG2. The note with it: tested at 10 uM.
In the case of `CCN(Cc1ccccn1)Cc1cc(Cl)ccc1OC`, the INHIBITION is on record as 39.1%. In the case of `CCc1nc(C)c(C(=O)NCCN2CCN(C(C)=O)CC2)s1` it was 22.3%; in that of `CNC(=O)Cn1cc(Nc2cccc(F)c2C#N)cn1`, -0.514%; in that of `CCc1nc(C2CCCN2Cc2cnc(C)cn2)no1` (stereo unspecified), -4.94%. As for `CC(=O)N1CC(=O)N(c2ccccc2)CC12CCN(CC1CC1)C2` (stereo unspecified), the INHIBITION is reported as 27.9%. On to `C[C@H]1CN(C(=O)c2ccc[nH]2)C[C@@]12CCN(c1ccsc1)C2=O`, for which the INHIBITION amounted to 18.3%. Take `CC(=O)NCC(=O)N1Cc2nccn2CC(CN(C)C(C)C)C1` (stereo unspecified): the INHIBITION stood at 5.44%.

Turning to `CCNc1nnc(SCc2nnc(C(C)(C)C)o2)s1`, the INHIBITION was -7.93%. In the case of `CCOCC(=O)N(C)Cc1nc(C(F)(F)F)cs1` it was 9.52%. In the case of `O=C(c1cnc2ccccc2c1)N1CCC2(CCN2c2ncccn2)C1` (stereo unspecified) it was -78.5%; in that of `COc1ncccc1C(=O)NC1(c2cccc(F)c2)CCOCC1`, 65.3%. `O=C(OC1CCC1)c1ncccc1OCC(F)(F)F`: the INHIBITION is 8.08%. Turning to `Cc1cc(NC(=O)C(C)N2CCN(c3ccccc3F)CC2)no1` (stereo unspecified), the INHIBITION is recorded as 8.38%. Consider `CCc1[nH]ncc1C(=O)N1CCCC(n2cc(C)cn2)C1` (stereo unspecified), for which the INHIBITION was found to be -12.2%. In the case of `Cc1cc(=O)n2nc(CNc3cc(Cl)ccc3C)nc2[nH]1` it was 39.2%; in that of `Cc1cccc(CN2CCC(c3nnsc3S(C)(=O)=O)CC2)n1`, 30.8%. `Cc1c(C)n(Cc2ccncc2)c2nc3c(c(N)c12)CCCCCC3`: the INHIBITION turned out to be 77.6%.

On to `CCCc1cnc(C)nc1N1CCC2(CCCO2)CC1`, for which the INHIBITION is on record as 13.1%. As for `CN(C)C(=O)c1ccc(-c2cccc3c2CCNC3)cc1`, the figure is 33.9%; as for `Cc1nc[nH]c1CN(Cc1ccccc1)C1CC(C)(C)NC(C)(C)C1`, 6.785%.

As for `Cc1cnc(-c2nc(C3CCCN(Cc4ccccc4C)C3)no2)cn1` (stereo unspecified), the INHIBITION came out at 25.75%. For `O=S1(=O)COCCN1Cc1ccc(F)c(C(F)(F)F)c1`, the INHIBITION is on record as 19.4%. With `CCc1nc(C2CCCN(C(=O)NC(C)C)C2)no1` (stereo unspecified), the INHIBITION is reported as 13.6%.

Regarding `Nc1cc(C(=O)N2CCC(Oc3cccc(C(F)(F)F)c3)CC2)ccn1`, the INHIBITION is reported as 38.3%. In the case of `Cc1ccc(C(=O)N2CCC(c3noc(-c4cccnc4)n3)CC2)cn1`, the INHIBITION was 42.6%. As to `O=C(NCc1ccccn1)[C@H]1COC[C@H]2CN(c3ncccn3)C[C@H]21`, the INHIBITION is 41%.

For `O=c1[nH]c2cn(-c3ccc(F)cc3)c(=O)n2n1Cc1cccc(Cl)c1`, the INHIBITION is 9.48%. `C=C(C)CN1CCC(NC(=O)NCCc2ccccc2OC)CC1`: the INHIBITION was found to be 94.1%. Take `COC1CCN(S(=O)(=O)N2CCCC2c2ccco2)CC1` (stereo unspecified): the INHIBITION is reported as 49%. Consider `CSCC(C)(O)CNS(=O)(=O)c1ccc(F)cc1` (stereo unspecified), for which the INHIBITION was 12.3%. Regarding `O=C(O)[C@@H]1CN(C2CCCC2)C[C@H]1C1CC1`, the INHIBITION is 57.9%. As for `CC1(CO)COC(Cc2ccc(Cl)cc2)=N1` (stereo unspecified), the INHIBITION worked out at 0.29%. In the case of `Cc1cc(C)c(CNC(=O)N(C)Cc2cccc(C#N)c2)c(=O)[nH]1`, the INHIBITION is recorded as -3.7%. Turning to `Cn1ccnc1CN1CCC2(CC1)Cc1ccccc1CNC2=O`, the INHIBITION is reported as 23.6%. On to `Cc1cc(O)c(OCC(=O)Nc2nccs2)cn1`, for which the INHIBITION is given as -18%. Turning to `O=C(CCc1cc2n(n1)CCCNC2)N1CCC(N2CCOC2=O)CC1`, the INHIBITION was -39.2%. As for `COCCN1CCN(S(C)(=O)=O)Cc2cccnc21`, the figure is -0.284%; as for `Cc1ccc2[nH]c([C@H]3CCN(CC4CCCCC4)C3)nc2c1`, 51.9%; as for `Cc1nc2c(cc1C(=O)Nc1ccccc1Cl)c(=O)n(C)c(=O)n2C`, 18.6%.

As for `Cc1csc(C(=O)N2CCCC(c3[nH]ncc3S(C)(=O)=O)C2)c1` (stereo unspecified), the INHIBITION is recorded as 27.8%. In the case of `Cc1nc(-c2ccc(F)cc2)nc2c1CCN(C(=O)CN(C)C)CC2` it was 37.9%; in that of `CCc1ccsc1C(=O)N1CCCN(Cc2cscn2)CC1`, -16%.

Consider `CN(Cc1ccc(C(=O)O)cc1)C(=O)c1sccc1OC(F)F`, for which the INHIBITION is on record as 52.5%. With `CN1C(=O)[C@@H]2CC[C@H]1CN(C(=O)Nc1ccccc1C(F)(F)F)C2`, the INHIBITION came out at -53.7%.

Consider `O=C(c1cn(-c2ccc(C(F)(F)F)cn2)nn1)N1CCCCCC1`, for which the INHIBITION was determined as 46.1%. On to `O=C1CO[C@@H]2CN(CC3CC3)C[C@H]2N1Cc1cccc(F)c1`, for which the INHIBITION was 75.4%. In the case of `CC(C)c1nccc(CN2CCC(c3nc4ccccc4n3C)CC2)n1`, the INHIBITION came to 52.6%. Regarding `CCc1nc(C2CCCN(C(=O)c3ccc(F)cc3)C2)no1` (stereo unspecified), the INHIBITION is reported as 27.4%. As to `COc1ccc(-n2cccn2)c(CN2CCC3(CCNCC3)C2)c1`, the INHIBITION is on record as 53%. Regarding `Cc1cc(C)n(-c2ccc(N3CCC(O)CC3)nc2)n1`, the INHIBITION was 50.5%. Turning to `Cc1cnn(CC2CN(CC(=O)Nc3nncs3)CCO2)c1` (stereo unspecified), the INHIBITION is reported as 30.76%. Consider `COc1ccc(CN2CCc3nnc(COCCN(C)C)n3CC2)cc1`, for which the INHIBITION is 22.4%. As for `CC(C)[C@H]1CN(Cc2ccccn2)C[C@@H]1NS(=O)(=O)C1CC1`, the figure is 67.5%; as for `Cc1ccc(C(O)CN(C)Cc2cnn(C)c2)cc1C` (stereo unspecified), 28.7%. As for `O=c1[nH]nc2c(S(=O)(=O)N3CCN(c4ccc(F)cc4)CC3)cccn12`, the INHIBITION was 39.5%.

For `CO[C@@H]1CC[C@H]2[C@H]1OCCN2C(=O)C1CCOCC1`, the INHIBITION stood at 33%.

Consider `Cc1cc(CN2CCC3(CC2)C(=O)NCCN3CC2CC2)oc1C`, for which the INHIBITION is listed as 42.7%. As for `Cc1ccc(CNC(c2ccccc2)c2nccn2C)cc1C` (stereo unspecified), the figure is 54.9%; as for `COc1cccc(CCC2CCCN(C(=O)c3n[nH]c4c3CCC4)C2)c1` (stereo unspecified), 81.8%. As to `O=C(O)C1(Oc2cccc(F)c2)CCN(C2CCOCC2)CC1`, the INHIBITION worked out at -15.2%. As for `O=C(NC1CC1)N1CCn2c(Cn3cccn3)cnc2C1`, the figure is 24.1%; as for `O=C1CC2(CCN(CCO)CC2)CN1Cc1cc(F)cc(F)c1`, 60.1%; as for `Cn1ccnc1-c1cn(CCCc2csc(N)n2)nn1`, 17.5%. As for `COc1ccc(C)cc1C(C)NC(=O)CCn1cncn1` (stereo unspecified), the INHIBITION is on record as 19.2%. As for `Cc1cccc2c1NC1(CCCC1)NC2=O`, the figure is 45.2%; as for `O=C(c1cc2c(s1)CCOC2)N1CCCC1Cn1cccn1` (stereo unspecified), 8.64%. On to `Cc1ccsc1CN1CCn2c(COc3cccnc3)cnc2C1C` (stereo unspecified), for which the INHIBITION came to 65.7%. In the case of `O=C(N1CCCC(n2cncn2)C1)C1(c2cccc(F)c2)CC1` (stereo unspecified), the INHIBITION is 23.7%. In the case of `CCN1CCCC12CCN(C(=O)c1nccn1C)CC2`, the INHIBITION is -26.5%. For `CC(=O)CCCC(=O)N(Cc1ccsc1)CC(C)C`, the INHIBITION is recorded as 35%. As for `Cc1cnn(CC(C)NCC(=O)NCCOc2ccccc2)c1` (stereo unspecified), the INHIBITION came to -0.96%.
